High-throughput results from PubChem BioAssay.
Compounds with a hit are over-represented: about 13% of the library has one in this group of screens.
Pf growth 48h = inhibits P. falciparum growth in the first generation, 48 h | 310,000 compounds, 5.9% hits | Potency, µM (highest dose often 28.7 µM), most hits filed as inhibitors | P. falciparum luciferase growth in erythrocytes, 48 h
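Luminescence readout; reporter = integrated firefly luciferase in P. falciparum. RBC culture at 2% hematocrit, 0.1% parasitemia final, 37 C/5% CO2; decreased signal taken as growth inhibition.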
HCMV antiviral = human cytomegalovirus inhibition; AID 1259415; HFF cells, HCMV-luciferase reporter, 72 h; stronger effect = lower value; activity change, negative = inhibition, % at 57.5 µM; 410,000 compounds, 4.5% hits; in the data active means activity change below about -60%; inconclusive means no clear call, values can overlap the other calls; inactive means above about -39%
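Inhibition of viral replication was scored as loss of reporter luminescence in HFFs infected with HCMV-luciferase (MOI 1 PFU/cell) for 72 h; compounds tested at 2 doses, normalized to buffer and Salinomycin controls.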
HCV inhibitor = blocks hepatitis C virus; Potency, µM (series often up to 41.8 µM), hits mostly inhibitors; 340,000 compounds, 3.4% hits; AID 651820; Huh7.5.1 HCVcc-Cre infection, luciferase reporter, 44 h
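HCVcc-Cre virus at an moi near 0.5 was added right after compound to cells cultured 4 h from seeding (1,000 cells/well). Luciferase activity was determined 44 h later, 15 min after substrate addition at RT.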
Pf growth 96h = P. falciparum growth inhibition at 96 hour, primary screen for plastid delayed-death inhibitors | 320,000 compounds, 6.9% hits | Potency, µM (top dose mostly 28.7 µM), hits mostly inhibitors | P. falciparum luciferase reporter growth, 96 h
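P. falciparum expressing integrated firefly luciferase, in erythrocytes at 2% hematocrit, 0.05% parasitemia, incubated with compounds 96 h at 37 C, 5% CO2. Growth inhibition read as loss of luminescence; two-generation exposure targets delayed-death apicoplast inhibitors.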
Each line names hits and unclear results; the compound was inactive in the other large screens. Unless noted, the call rests on the fitted dose curve; in most records, active means well fitted inhibition curve with a large enough effect; inconclusive means small, poorly fitted or top-dose-only effect, or another doubt; inactive means no such curve, though single readings can be large or run the other way.

COc1cc(S(=O)(=O)NCC2(N3CCCCC3)CCCCC2)ccc1NC(C)=O	HCMV antiviral -98
Nc1cc(Cl)nc(N/N=C/c2c(O)ccc3ccccc23)n1	Pf growth 48h inconclusive, HCMV antiviral -71, HCV inhibitor inconclusive, Pf growth 96h inconclusive
COc1ccc(CCN2C(=O)N(c3ccc(F)cc3)C(=O)C2CC(=O)Nc2ccccc2)cc1 (configuration not stated)	none (no result: Pf growth 48h, HCV inhibitor, Pf growth 96h)
Cc1cc(C)c2c(n1)sc1c(=O)n(-c3cc(Cl)ccc3C)nnc12	HCMV antiviral -60 (no result: Pf growth 48h, HCV inhibitor, Pf growth 96h)
Cc1cccc(C(=O)Nc2ccc3c(c2)nc(C)n3C)c1	HCMV antiviral -101.7
c1ccc(Nc2ncnc3sccc23)cc1	HCMV antiviral -61
CCCCc1cc(=O)oc2cc(C)cc(OC(C)C(=O)NCc3ccccn3)c12 (configuration not stated)	Pf growth 48h inconclusive, HCV inhibitor inconclusive, Pf growth 96h inconclusive
N#Cc1cccc(-n2c(-c3ccccc3)nnc2-c2ccccc2)c1C#N	Pf growth 48h 5.2µM (no result: Pf growth 96h)
Cc1nc(SC(C)C(=O)NC2CCCCC2C)c2c(C)c(C)sc2n1 (configuration not stated)	HCMV antiviral inconclusive, Pf growth 96h 14.7µM
CCOC(=O)c1ccc(Nc2c(-c3cccc(O)c3)nc3nc[nH]n23)cc1	none (no result: Pf growth 48h, HCV inhibitor, Pf growth 96h)
CCc1ccc(OCC(=O)N(Cc2ccc(C)cc2)Cc2ccco2)cc1	none (no result: Pf growth 48h, HCV inhibitor, Pf growth 96h)
O=C(CN1C(=O)COc2ccc(S(=O)(=O)NC3CCCC3)cc21)Nc1ccc(Cl)cc1F	none (no result: Pf growth 48h, HCV inhibitor, Pf growth 96h)
O=S(=O)(Nc1cccc(S(=O)(=O)N2CCCCC2)c1)c1ccc(Cl)s1	HCMV antiviral -67 (no result: Pf growth 48h, Pf growth 96h)
Cc1ccc(C2Nc3ccc4ccccc4c3C3=C2C(=O)CC(C)(C)C3)o1 (configuration not stated)	Pf growth 48h 15µM, HCV inhibitor inconclusive, Pf growth 96h inconclusive
Cc1ccc(OCC(=O)Nc2ccc(N3CCN(C(=O)c4ccco4)CC3)cc2)cc1C	HCMV antiviral inconclusive
CC(Cc1ccccn1)NC(=O)c1ccc(OC2CCN(Cc3ccccn3)CC2)cc1 (configuration not stated)	Pf growth 96h 9.3µM
Cc1ccc2oc(=O)n(CCNC(=O)Nc3ccc(C)c(F)c3)c2c1	none (no result: Pf growth 48h, HCV inhibitor, Pf growth 96h)
Cc1ccc(S(=O)(=O)CCC(=O)Nc2nc(-c3ccccn3)cs2)cc1	Pf growth 48h 13µM, HCMV antiviral inconclusive, HCV inhibitor 13µM, Pf growth 96h 10µM
CCOc1ccc2nc(NC(=O)c3nc(SCc4ccccc4C)ncc3Cl)sc2c1	none (no result: Pf growth 48h, HCV inhibitor, Pf growth 96h)
O=Cc1cscc1[B-](F)(F)F	none (no result: Pf growth 48h, HCV inhibitor, Pf growth 96h)
Cc1ccc(C2c3[nH]c4ccccc4c3C[C@H]3C(=O)N(c4ccccc4C(=O)NCCCN4CCOCC4)C(=O)N23)cc1 (some centres not stated)	Pf growth 48h inconclusive, Pf growth 96h inconclusive
COc1ccc(-c2oc3ncn4nc(COc5cccc(C)c5C)nc4c3c2-c2ccc(OC)cc2)cc1	none (no result: Pf growth 48h, HCV inhibitor, Pf growth 96h)
Cc1nn(-c2ccccc2)c(C)c1/C=N/NC(=O)CSc1nnc(SCc2ccc(Cl)cc2)s1	HCV inhibitor 14.1µM, Pf growth 96h inconclusive
Nc1sccc1C(=O)N1CCN(c2ccccc2)CC1	none (no result: Pf growth 48h, HCV inhibitor, Pf growth 96h)
COC(=O)c1ccc(NC(=O)C(c2ccccc2)N2Cc3ccccc3C2=O)cc1 (configuration not stated)	none (no result: Pf growth 48h, HCV inhibitor, Pf growth 96h)
CCCCc1nnc(SCc2cc(=O)c3cc(C(=O)OCC)ccc3[nH]2)n1C	none (no result: Pf growth 48h, HCV inhibitor, Pf growth 96h)
CCCCN(Cc1cc2ccccc2[nH]c1=O)C(=O)c1cccc(Cl)c1	none (no result: Pf growth 48h, HCV inhibitor, Pf growth 96h)
CCc1ccc(C2CC(=O)c3c([nH]c(C(=O)OC4CCC(C)CC4)c3C)C2)cc1 (configuration not stated)	none (no result: Pf growth 48h, HCV inhibitor, Pf growth 96h)
COc1ccc(C(=O)NCc2ccccc2)cc1S(=O)(=O)N1CCCc2ccccc21	Pf growth 48h inconclusive, HCV inhibitor 11µM (no result: Pf growth 96h)
Cc1nn(-c2ccccc2)c(N2CCCC2)c1/C=N/NC(=O)C1CC1	Pf growth 48h 10.4µM, HCMV antiviral -61.3, HCV inhibitor inconclusive, Pf growth 96h 11.7µM
O=C(C[n+]1ccc(C(=O)c2ccccc2)cc1)Nc1ccc(C(F)(F)F)cc1	Pf growth 48h inconclusive, HCV inhibitor 2µM
COc1ccc(Cl)cc1-n1cc(-c2ccccc2)nc1SCC(=O)Nc1ccc(C)cc1	none (no result: Pf growth 48h, HCV inhibitor, Pf growth 96h)
O=S(=O)(O)CC(S)CS (configuration not stated)	none (no result: HCMV antiviral, HCV inhibitor)
COc1ccc(C(NC(=O)CN2C(=O)NC3(CCc4ccccc43)C2=O)c2ccccc2)cc1 (configuration not stated)	Pf growth 48h 12µM, Pf growth 96h inconclusive
CCCCn1c(=O)c2oc3ccccc3c2n(CC(=O)Nc2ccc(CC)cc2)c1=O	none (no result: Pf growth 48h, HCV inhibitor, Pf growth 96h)
COc1ccc(-c2noc(N3CCN(c4ccc(C)cc4)C(C)C3)n2)cc1OC (configuration not stated)	none (no result: Pf growth 48h, HCV inhibitor, Pf growth 96h)
COc1ccc(C(=O)NC(Nc2ccccc2)C(Cl)(Cl)Cl)cc1 (configuration not stated)	Pf growth 48h inconclusive, HCMV antiviral inconclusive, HCV inhibitor 7.9µM
